Measured values reported in PubChem BioAssay AID1159580 (chemical genetic matrix, 2015).
“And” between values parts separate entries of the source, which are not always exact repeats. Equal values may be shown once. Screen size: about 5,500 compounds; about 2,000 (36%) were called active. Not shown: some 18% with an inconclusive outcome. Rule as the data show it: active = normalized growth mostly below about 0.91 (no sharp cut-off); inconclusive = no clear call, values can overlap the other calls; inactive = mostly above about 0.92. The list shows a part of the results.

Test: chemical genetic growth profiling, strain panel (AID 1159580);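 also: tested at 20 µM; growth read once vehicle control cultures reached saturation at 30 °C; 1 = growth at the plate median or of vehicle wells; lower values mean less growth of the strain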
Conditions: S. cerevisiae deletion strains, growth OD

Measured: normalized growth

CCOC(=O)C1=C[C@]2(CC)CCCN3CCc4c(n1c1ccccc41)[C@@H]32
inactive: locus YAL021C, strain ccr4, stronger effect = lower value 1.03 | locus YAL026C, strain drs2, stronger effect = lower value 1.02 | locus YAL030W, strain snc1, stronger effect = lower value 1.03 | locus YBL061C, strain skt5, stronger effect = lower value 1.02 | locus YBR009C, strain hhf1, stronger effect = lower value 1.02 | locus YBR021W, strain FUR4, stronger effect = lower value 1.02 | locus YBR023C, strain chs3, stronger effect = lower value 1.03 | locus YBR171W, strain sec66, stronger effect = lower value 1.02 | locus YBR229C, strain ROT2, stronger effect = lower value 0.957 | locus YBR231C, strain swc5, stronger effect = lower value 1.02 | locus YBR279W, strain paf1, stronger effect = lower value 1.01 | locus YCL011C, strain gbp2, stronger effect = lower value 1.03 | locus YCL016C, strain dcc1, stronger effect = lower value 1.02 | locus YCL029C, strain bik1, stronger effect = lower value 0.974 | locus YCL061C, strain MRC1, stronger effect = lower value 1.02 | locus YCL069W, strain vba3, stronger effect = lower value 1.02 | locus YCR088W, strain abp1, stronger effect = lower value 1.02 | locus YDL005C, strain med2, stronger effect = lower value 1.02 | locus YDL035C, strain GPR1, stronger effect = lower value 0.977 | locus YDL040C, strain nat1, stronger effect = lower value 1.03 | locus YDL074C, strain BRE1, stronger effect = lower value 0.928 | locus YDL101C, strain DUN1, stronger effect = lower value 0.957 | locus YDL134C, strain PPH21, stronger effect = lower value 0.998 | locus YDL185W, strain tfp1, stronger effect = lower value 0.985 | locus YDL192W, strain arf1, stronger effect = lower value 0.975 | locus YDR001C, strain nth1, stronger effect = lower value 1.03 | locus YDR069C, strain doa4, stronger effect = lower value 1.05 | locus YDR101C, strain arx1, stronger effect = lower value 0.969 | locus YDR137W, strain rgp1, stronger effect = lower value 0.967 | locus YDR150W, strain NUM1, stronger effect = lower value 0.984 | locus YDR159W, strain sac3, stronger effect = lower value 1.02 | locus YDR162C, strain NBP2, stronger effect = lower value 0.937 | locus YDR195W, strain ref2 1.07 | locus YDR297W, strain sur2, stronger effect = lower value 1.02 | locus YDR318W, strain mcm21, stronger effect = lower value 0.969 | locus YDR334W, strain swr1, stronger effect = lower value 1.03 | locus YDR335W, strain msn5, stronger effect = lower value 1.01 | locus YDR388W, stronger effect = lower value 0.97 | locus YDR392W, strain spt3, stronger effect = lower value 0.979 | locus YDR502C, strain sam2, stronger effect = lower value 0.947 | locus YEL003W, strain gim4, stronger effect = lower value 1.02 | locus YEL037C, strain rad23, stronger effect = lower value 1.01 | locus YEL061C, strain CIN8 (second series), stronger effect = lower value 1.04 | locus YEL061C, strain CIN8, stronger effect = lower value 0.979 | locus YER015W, strain faa2, stronger effect = lower value 1.03 | locus YER016W, strain bim1, stronger effect = lower value 1.01 | locus YER110C, stronger effect = lower value 0.975 | locus YER111C, strain swi4, stronger effect = lower value 1.02 | locus YER155C, strain BEM2 (second series), stronger effect = lower value 0.992 | locus YER155C, strain BEM2, stronger effect = lower value 1.01 | locus YER167W, strain BCK2, stronger effect = lower value 1 | locus YFR010W, strain ubp6, stronger effect = lower value 1.03 | locus YGL078C, strain dbp3, stronger effect = lower value 0.979 | locus YGL086W, strain mad1, stronger effect = lower value 0.948 | locus YGL167C, strain pmr1, stronger effect = lower value 1.01 | locus YGL173C, strain kem1, stronger effect = lower value 1.04 | locus YGL227W, strain vid30, stronger effect = lower value 1.03 | locus YGL240W, strain doc1, stronger effect = lower value 1.03 | locus YGL248W, strain PDE1, stronger effect = lower value 0.954 | locus YGL253W, strain hxk2, stronger effect = lower value 1.03 | locus YGR135W, strain pre9, stronger effect = lower value 1 | locus YGR252W, strain gcn5, stronger effect = lower value 1.03 | locus YHR013C, strain ard1, stronger effect = lower value 1.01 | locus YHR027C, strain rpn1, stronger effect = lower value 1.03 | locus YHR030C, strain SLT2, stronger effect = lower value 0.994 and 1.01 | locus YHR079C, strain IRE1 (second series), stronger effect = lower value 0.985 | locus YHR079C, strain IRE1, stronger effect = lower value 1.03 | locus YHR094C, strain hxt1, stronger effect = lower value 0.977 | locus YHR129C, strain ARP1, stronger effect = lower value 0.987 | locus YHR142W, strain chs7, stronger effect = lower value 1.01 | locus YHR200W, strain rpn10, stronger effect = lower value 0.979 | locus YIL066C, strain RNR3, stronger effect = lower value 0.946 | locus YIL073C, strain SPO22, stronger effect = lower value 1.02 | locus YIL125W, strain kgd1, stronger effect = lower value 0.985 | locus YIR030C, strain dcg1, stronger effect = lower value 0.981 | locus YJL092W, strain hpr5, stronger effect = lower value 1.02 | locus YJL095W, strain BCK1 (second series), stronger effect = lower value 1.01 | locus YJL095W, strain BCK1, stronger effect = lower value 0.867 and 1.02 | locus YJL115W, strain asf1, stronger effect = lower value 1.05 | locus YJL129C, strain trk1, stronger effect = lower value 1.01 | locus YJL134W, strain LCB3, stronger effect = lower value 0.991 | locus YJL154C, strain vps35, stronger effect = lower value 1.01 | locus YJL164C, strain tpk1, stronger effect = lower value 1.01 | locus YJL166W, strain qcr8, stronger effect = lower value 1.02 | locus YJL168C, strain set2, stronger effect = lower value 0.979 | locus YJL187C, strain SWE1 (second series), stronger effect = lower value 0.927 | locus YJR043C, strain POL32, stronger effect = lower value 0.941 | locus YJR066W, strain TOR1, stronger effect = lower value 0.967
